# Results: PubChem BioAssay
# For part of these data: Results with a measured potency or affinity are listed apart. Calls of active or inactive are those of the source.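 How the source made its calls, unless noted: active means fluorescence ratio normalized to control raised more than 50% in primary screen plus both repeat runs; inactive means the rest.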
# How the values were obtained:
# [1] = tested on: TRPC4 beta (transient receptor potential cation channel C4), mouse; assay: activators of mouse TRPC4 channel, confirmation, cell-based, Fluo4 calcium, HEK293 TRPC4beta/mu-opioid, duplicates, 10 µM (AID 2426); conditions: Fluo4 calcium fluorescence, at 10 µM; active compounds read high
# [2] = tested on: transient receptor potential cation channel C4 beta (TRPC4), mouse; assay: activators of mouse TRPC4 channel, confirmation, cell-based, second round, Fluo4, HEK293 TRPC4beta/mu-opioid, 1 µM (AID 2461;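 active means primary screen active and over 50% activation in each of two duplicate runs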); conditions: Fluo4 calcium fluorescence, at 1 µM; active compounds read high
# [3] = tested on: TRPC4 (transient receptor potential cation channel C4 beta), mouse; assay: positive allosteric modulators of mouse TRPC4, confirmation, cell-based, second round, Fluo-4, HEK293 TRPC4beta/mu-opioid, 1 µM (AID 2554;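 active means primary screen hit whose fluorescence ratio, in both repeats, exceeds the weak agonist control mean by 3 SD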); conditions: DAMGO EC20, Fluo-4 calcium flux, at 1 µM; active compounds read high
# [4] = tested on: TRPC4 beta (transient receptor potential cation channel C4), mouse; assay: positive allosteric modulators of mouse TRPC4, confirmation, cell-based, Fluo-4, HEK293 TRPC4beta/mu-opioid (AID 2555;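 active means primary screen hit whose calcium fluorescence ratio, in both repeats, exceeds the weak agonist control mean by 3 SD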); conditions: DAMGO EC20, Fluo-4 calcium flux, at 10 µM; active compounds read high
# [5] = target: Short transient receptor potential channel 4 (Mus musculus) (UniProt Q9QUQ5); assay: inhibitors of mouse TRPC4 channel, confirmation, cell-based, Fluo4, HEK293 TRPC4beta/mu-opioid (AID 2636;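 active means calcium signal cut by more than 3 SD below the full-agonist control yet still positive, in both repeats and the earlier primary screen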); conditions: DAMGO, Fluo4 calcium flux, at 10 µM; active compounds read high
# [6] = target: Short transient receptor potential channel 4 (Mus musculus) (UniProt Q9QUQ5); assay: inhibitors of mouse TRPC4 channel, confirmation, cell-based, second round, Fluo4, HEK293 TRPC4beta/mu-opioid, 1 µM (AID 2637;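 active means calcium signal ratio cut to more than 3 SD under the fully stimulated control mean yet still positive, in both repeats and the primary screen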;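 on inhibition: percent of integrated ratio relative to wells lacking test compound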); conditions: Fluo4 calcium flux, DAMGO, at 1 µM; active compounds read high
# [7] = target: Short transient receptor potential channel 4 (Mus musculus) (UniProt Q9QUQ5); assay: mouse TRPC4 channel activators, dose response, cell-based, HEK293 TRPC4/mu-opioid, Fluo-4 calcium (AID 434937;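 active means primary screen activator hit with a dose response curve and TRPC4 channel activation at any tested dose; inactive means no activation, no dose response, or not a primary hit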)
# [8] = target: Short transient receptor potential channel 4 (Mus musculus) (UniProt Q9QUQ5); assay: TRPC4 positive allosteric modulators, dose response, cell-based, HEK293 TRPC4/mu-opioid, Fluo-4 calcium, EC20 DAMGO (AID 434941;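 active means earlier screen potentiator hit that boosts the TRPC4 ion channel at some dose, with a dose response; inactive means no potentiation, no dose response, or not a prior hit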;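 further: calcium entry triggered by an EC20 dose of DAMGO at the co-expressed mu-opioid receptor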)
# [9] = target: Short transient receptor potential channel 6 (Mus musculus) (UniProt Q61143); assay: inhibition of mouse TRPC6 channel, confirmation, selectivity assay for TRPC4 inhibitor project, cell-based, HEK293, membrane potential dye, duplicate (AID 434948;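 active means active in primary screen and both duplicates, each dropping signal beyond three positive-control SD with fluorescence still positive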); conditions: HEK293 TRPC6, membrane potential dye fluorescence, at 10 µM, stimulated with maximal-effect acetylcholine; active compounds read high
# [10] = target: Short transient receptor potential channel 6 (Mus musculus) (UniProt Q61143); assay: activation of mouse TRPC6 channel, confirmation, selectivity assay for TRPC4 activator project, cell-based, HEK293, membrane potential dye, duplicate (AID 434950;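 active means membrane potential signal rise above negative control mean plus 3 SD in both duplicates, also active in the earlier TRPC4 screen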); conditions: HEK293 TRPC6, membrane potential fluorescence, at 10 µM; active compounds read high
# [11] = target: Short transient receptor potential channel 6 (Mus musculus) (UniProt Q61143); assay: TRPC6 potentiation by TRPC4 potentiator hits, confirmation, selectivity assay for TRPC4 potentiator project, HEK293 cells, membrane potential dye, duplicate (AID 434952;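 active means compound raising the membrane signal above positive-control mean plus 3 SD in both repeats, and a primary screen hit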); conditions: HEK293 TRPC6, membrane potential dye fluorescence, at 10 µM, maximal acetylcholine added after compound; active compounds read high
# [12] = target: Short transient receptor potential channel 4 (Mus musculus) (UniProt Q9QUQ5); assay: calcium flux activators in TRPC4/5HT1a cells, counter-screen for TRPC4 activator project, cell-based, second counter screen, HEK293 TRPC4/5HT1a, Fluo-4 (AID 434977;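 active means calcium signal rise above buffer-control mean plus 5 SD in both duplicates, and also a hit in the primary screen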); conditions: Fluo-4 calcium flux, at 10 µM; active compounds read high
# [13] = calcium flux inhibitors in TRPC4/5HT1a cells, confirmation, counter-screen for TRPC4 inhibitor project, cell-based, second counter screen, HEK293 TRPC4/5HT1a, Fluo-4 (AID 434978;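 active means primary screen active whose calcium signal fell more than 3 SD beyond the full-serotonin control mean in both duplicate plates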;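 on outcome: serotonin given first at submaximal then at maximal dose after compound preincubation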); conditions: Fluo-4 calcium flux, at 10 µM, serotonin added to trigger calcium flux; active compounds read high
# [14] = tested on: TRPC4 (mouse), co-expressed with 5HT1a in HEK293; assay: calcium flux potentiators in TRPC4/5HT1a cells, confirmation, counter-screen for TRPC4 potentiator project, cell-based, second counter screen, HEK293 TRPC4/5HT1a, Fluo-4 (AID 434979;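 active means signal rise over 3 SD above mean of control wells given weak agonist, in both repeats and first screen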); conditions: Fluo-4 calcium flux, at 10 µM, serotonin added at its EC20 dose; active compounds read high
# [15] = calcium flux activation in mu-opioid HEK293 cells, confirmation, counter-screen for TRPC4 activator project, cell-based, HEK293 mu-opioid receptor line (AID 449723;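 active means hit in primary screen, with calcium signal over 5 SD above buffer well mean in both duplicates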;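 further: counter screen cells carry the mu-opioid receptor alone and lack TRPC4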); conditions: Fluo-4 calcium fluorescence, at 10 µM; active compounds read high
# [16] = calcium flux enhancement in mu-opioid HEK293 cells, confirmation, counter-screen for TRPC4 allosteric potentiator project, cell-based, HEK293 mu-opioid receptor line (AID 449724;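 active means calcium signal rise more than 3 SD above the low-dose agonist control mean, in both duplicate plates and the primary screen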); conditions: Fluo-4 calcium flux, at 10 µM, compound added before EC20 DAMGO stimulus; active compounds read high
# Sequence of Short transient receptor potential channel 4 (Mus musculus) (Q9QUQ5 whole entry, looked up): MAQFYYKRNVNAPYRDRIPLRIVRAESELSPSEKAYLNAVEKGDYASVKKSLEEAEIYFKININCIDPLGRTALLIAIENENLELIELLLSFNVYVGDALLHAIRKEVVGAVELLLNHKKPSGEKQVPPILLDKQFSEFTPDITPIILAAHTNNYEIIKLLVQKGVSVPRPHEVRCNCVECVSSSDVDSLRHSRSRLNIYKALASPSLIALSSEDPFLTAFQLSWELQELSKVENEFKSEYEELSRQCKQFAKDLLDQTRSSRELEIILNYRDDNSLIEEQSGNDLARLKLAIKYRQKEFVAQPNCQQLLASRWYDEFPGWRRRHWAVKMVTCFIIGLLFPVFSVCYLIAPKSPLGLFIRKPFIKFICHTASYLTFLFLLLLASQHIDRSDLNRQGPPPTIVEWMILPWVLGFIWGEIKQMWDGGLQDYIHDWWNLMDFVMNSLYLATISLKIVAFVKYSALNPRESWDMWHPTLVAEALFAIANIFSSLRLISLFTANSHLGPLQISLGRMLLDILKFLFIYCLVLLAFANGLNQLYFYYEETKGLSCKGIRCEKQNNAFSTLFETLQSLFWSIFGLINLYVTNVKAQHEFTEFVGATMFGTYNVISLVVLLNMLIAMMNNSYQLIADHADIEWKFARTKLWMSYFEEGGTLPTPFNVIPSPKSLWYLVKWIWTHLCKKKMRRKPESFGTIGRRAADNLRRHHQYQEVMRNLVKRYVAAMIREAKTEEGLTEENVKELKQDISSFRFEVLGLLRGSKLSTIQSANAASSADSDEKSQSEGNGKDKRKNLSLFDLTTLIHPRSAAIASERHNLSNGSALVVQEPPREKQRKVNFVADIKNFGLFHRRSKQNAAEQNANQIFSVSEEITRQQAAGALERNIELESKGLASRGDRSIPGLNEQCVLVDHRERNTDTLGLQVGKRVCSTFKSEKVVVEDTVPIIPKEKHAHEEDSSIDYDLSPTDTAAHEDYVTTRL
# Sequence of Short transient receptor potential channel 6 (Mus musculus) (Q61143 whole entry, looked up): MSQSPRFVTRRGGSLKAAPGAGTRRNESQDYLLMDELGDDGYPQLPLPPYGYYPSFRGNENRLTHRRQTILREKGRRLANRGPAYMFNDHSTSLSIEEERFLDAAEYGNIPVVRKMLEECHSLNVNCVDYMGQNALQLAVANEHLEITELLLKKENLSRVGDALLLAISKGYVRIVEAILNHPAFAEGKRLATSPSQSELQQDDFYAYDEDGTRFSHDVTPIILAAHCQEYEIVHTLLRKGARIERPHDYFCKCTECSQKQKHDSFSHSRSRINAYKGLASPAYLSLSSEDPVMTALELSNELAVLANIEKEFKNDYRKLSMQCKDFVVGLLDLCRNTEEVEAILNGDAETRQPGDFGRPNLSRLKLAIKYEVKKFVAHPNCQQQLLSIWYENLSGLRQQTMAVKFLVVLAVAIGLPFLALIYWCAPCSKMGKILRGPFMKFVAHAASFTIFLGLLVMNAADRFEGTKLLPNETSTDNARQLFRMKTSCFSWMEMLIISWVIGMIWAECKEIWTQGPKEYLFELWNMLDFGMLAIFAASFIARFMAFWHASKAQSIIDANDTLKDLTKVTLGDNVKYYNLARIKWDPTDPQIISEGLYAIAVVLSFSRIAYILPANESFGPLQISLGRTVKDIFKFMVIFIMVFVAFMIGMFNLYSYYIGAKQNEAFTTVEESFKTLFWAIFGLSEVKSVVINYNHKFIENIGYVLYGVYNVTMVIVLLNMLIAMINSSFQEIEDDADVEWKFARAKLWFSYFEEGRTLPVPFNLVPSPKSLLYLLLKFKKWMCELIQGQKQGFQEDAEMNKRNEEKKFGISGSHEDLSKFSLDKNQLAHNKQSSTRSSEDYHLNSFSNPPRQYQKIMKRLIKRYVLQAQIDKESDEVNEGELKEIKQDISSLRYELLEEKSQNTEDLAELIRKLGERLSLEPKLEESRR
Structure (SMILES),outcome [1],outcome [2],outcome [3],outcome [4],inhibition [5],outcome [6],outcome [7],outcome [8],outcome [9],outcome [10],outcome [11],outcome [12],outcome [13],outcome [14],outcome [15],outcome [16],inhibition [6],inhibition [13],inhibition [9],outcome [5]
COc1cc2c(cc1OC)C(C)N(CCc1ccc(Cl)cc1)CC2 (stereo not given),inactive,inactive,inactive,inactive,75% (active),inactive,inactive,inactive,inactive,inactive,inactive,inactive,inactive,inactive,inactive,inactive,–,–,–,–
C=CCOc1ccc(Br)cc1CNC(C)(C)CO,inactive,inactive,inactive,inactive,94% (active),–,inactive,inactive,inactive,inactive,inactive,inactive,–,inactive,inactive,inactive,39% (active),24.1% (active),–,–
CC(=O)Nc1cccc(C(=O)NCC2(N3CCCCC3)CCCCC2)c1,inactive,inactive,inactive,inactive,89% (active),inactive,inactive,inactive,inactive,inactive,inactive,inactive,inactive,inactive,inactive,inactive,–,–,–,–
CCCCC[n+]1cccc2c3ccccc3ccc21,inactive,inactive,inactive,inactive,93% (active),inactive,inactive,inactive,–,inactive,inactive,inactive,–,inactive,inactive,inactive,–,28.4% (active),29% (active),–
COCCn1c(SCc2ccc(F)cc2)nc2ccccc2c1=O,inactive,inactive,inactive,inactive,96% (active),inactive,inactive,inactive,inactive,inactive,inactive,inactive,–,inactive,inactive,inactive,–,21.6% (active),–,–
COc1ccc2c(C)cc(N3CCCCCC3)nc2c1,inactive,inactive,inactive,inactive,96% (active),–,inactive,inactive,–,inactive,inactive,inactive,–,inactive,inactive,inactive,63% (active),20.8% (active),33.5% (active),–
CCCc1noc2c1/C(=N\O)CC(CC(C)SCC)C2 (stereo not given),inactive,inactive,inactive,inactive,92% (active),inactive,inactive,inactive,inactive,inactive,inactive,inactive,–,inactive,inactive,inactive,–,14.8% (active),–,–
COC(=O)c1ccc(CSc2nc3ccccc3c(=O)n2CC(C)C)o1,inactive,inactive,inactive,inactive,82% (active),–,inactive,inactive,inactive,inactive,inactive,inactive,–,inactive,inactive,inactive,41% (active),39.8% (active),–,–
CN(C)c1ccc([N+](=O)[O-])cc1C(=O)NCC(c1ccco1)N(C)C (stereo not given),inactive,inactive,inactive,inactive,58% (active),inactive,inactive,inactive,inactive,inactive,inactive,inactive,inactive,inactive,inactive,inactive,–,–,–,–
CC(C)C(=O)Nc1ccc(C(=O)Nc2nnc(C(C)(C)C)s2)cc1,inactive,inactive,inactive,inactive,57% (active),inactive,inactive,inactive,inactive,inactive,inactive,inactive,–,inactive,inactive,inactive,–,35.1% (active),–,–
Cc1cc(C)c2[nH]c(=O)c(CN(Cc3cccnc3)C(=S)NCCCN(C)C)cc2c1,inactive,inactive,inactive,inactive,89% (active),–,inactive,inactive,inactive,inactive,inactive,inactive,–,inactive,inactive,inactive,60% (active),20.5% (active),–,–
CCOC(=O)c1c(NC(=O)/C=C/C(=O)O)sc(C)c1-c1ccc(C(C)(C)C)cc1,inactive,inactive,inactive,inactive,–,inactive,inactive,inactive,inactive,inactive,inactive,inactive,–,inactive,inactive,inactive,–,-6.26% (active),–,inactive
Cc1nc(Cl)nc(N(C)c2ccccc2)c1[N+](=O)[O-],inactive,inactive,inactive,inactive,97% (active),–,inactive,inactive,inactive,inactive,inactive,inactive,–,inactive,inactive,inactive,49% (active),43.6% (active),–,–
Cc1ccc(C)c2[nH]c(=O)c(CN(Cc3nnnn3C3CCCCC3)CC3CCCO3)cc12 (stereo not given),inactive,inactive,inactive,inactive,78% (active),inactive,inactive,inactive,inactive,inactive,inactive,inactive,–,inactive,inactive,inactive,–,33% (active),–,–
Cc1ccc2nc(C)c3c(c2c1)N(c1ccc(F)cc1)CC3,inactive,inactive,inactive,inactive,90% (active),–,inactive,inactive,–,inactive,inactive,inactive,–,inactive,inactive,inactive,71% (active),33.8% (active),25% (active),–
COc1ccc(C2C(C(C)=O)=C(O)C(=O)N2c2ccc(Br)cc2)cc1 (stereo not given),inactive,inactive,inactive,inactive,84% (active),–,inactive,inactive,inactive,inactive,inactive,inactive,–,inactive,inactive,inactive,62% (active),23.3% (active),–,–
O=C(C[n+]1cccc(CNC(=O)c2ccc(OC(F)F)cc2)c1)Nc1ccc(SC(F)F)cc1,inactive,inactive,inactive,inactive,94% (active),inactive,inactive,inactive,inactive,inactive,inactive,inactive,inactive,inactive,inactive,inactive,–,–,–,–
CC(NCCC(Cc1ccccc1)c1ccco1)c1ccccc1 (stereo not given),inactive,inactive,inactive,inactive,97% (active),inactive,inactive,inactive,–,inactive,inactive,inactive,–,inactive,inactive,inactive,–,28.4% (active),39% (active),–
COc1ccc(CN2CCN(Cc3ccccc3F)CC2)c(OC)c1,inactive,inactive,inactive,inactive,89% (active),inactive,inactive,inactive,inactive,inactive,inactive,inactive,–,inactive,inactive,inactive,–,30.4% (active),–,–
Cc1cccn2cc(-c3c[nH]c4ccccc34)nc12,inactive,inactive,inactive,inactive,–,inactive,inactive,inactive,–,inactive,inactive,inactive,–,inactive,inactive,inactive,–,35.1% (active),33% (active),inactive
O=C(C[n+]1cc(-c2ccc(Cl)c(Cl)c2)n2c1CCC2)N1c2ccccc2Sc2ccccc21,inactive,inactive,inactive,inactive,75% (active),inactive,inactive,inactive,–,inactive,inactive,inactive,–,inactive,inactive,inactive,–,18.7% (active),53.5% (active),–
CCN(CC)C(=O)C1CCCN(Cc2cccc(Oc3ccccc3)c2)C1 (stereo not given),inactive,inactive,inactive,inactive,93% (active),–,inactive,inactive,inactive,inactive,inactive,inactive,–,inactive,inactive,inactive,53% (active),25.7% (active),–,–
CCC1CCCCN1CCN1C(=O)C2C(C(=O)Nc3ccc(OC)cc3)C3C=CC2(O3)C1C(=O)NC1CCCCC1 (stereo not given),inactive,inactive,inactive,inactive,96% (active),–,inactive,inactive,inactive,inactive,inactive,inactive,inactive,inactive,inactive,inactive,90% (active),–,–,–
Cc1cccc(NC(=O)CSc2nnc(-c3cc(C)n(-c4ccccc4)c3C)o2)c1C,inactive,inactive,inactive,inactive,78% (active),inactive,inactive,inactive,inactive,inactive,inactive,inactive,–,inactive,inactive,inactive,–,16.2% (active),–,–
COc1cc(CNC2CCCC2)c(Br)cc1OC1CCCC1,inactive,inactive,inactive,inactive,95% (active),inactive,inactive,inactive,–,inactive,inactive,inactive,inactive,inactive,inactive,inactive,–,–,53% (active),–
COc1cccc2cc(C(N)=O)/c(=N\NC(=O)c3ccccc3)oc12,inactive,inactive,inactive,inactive,73% (active),–,inactive,inactive,inactive,inactive,inactive,inactive,–,inactive,inactive,inactive,44% (active),40.1% (active),–,–
Cn1c(=O)c2c(nc(SCc3cccnc3)n2Cc2ccc(F)cc2)n(C)c1=O,inactive,inactive,inactive,inactive,79% (active),inactive,inactive,inactive,inactive,inactive,inactive,inactive,–,inactive,inactive,inactive,–,22.8% (active),–,–
CCOCCCNCc1cc(Br)ccc1OCc1ccccc1,inactive,inactive,inactive,inactive,94% (active),–,inactive,inactive,–,inactive,inactive,inactive,–,inactive,inactive,inactive,49% (active),16.2% (active),28% (active),–
Cc1cc(-c2cn3ccccc3n2)c(C)n1-c1ccccc1,inactive,inactive,inactive,inactive,101% (active),–,inactive,inactive,inactive,inactive,inactive,inactive,inactive,inactive,inactive,inactive,40% (active),–,–,–
CNc1nc(NCc2ccccc2)c2ccccc2n1,inactive,inactive,inactive,inactive,–,–,inactive,inactive,–,inactive,inactive,inactive,–,inactive,inactive,inactive,69% (active),26.9% (active),50.5% (active),inactive
